From the supplement of paper PMC10477191
± gives the standard deviation of the averaged measurements.

tested on: Drosophila ezoana antennal basiconic sensillum ab5; assay: odor-evoked OSN spike response (post minus pre-stimulus); higher = stronger neuronal excitation; settings: odor dilution: 10^-4
Method: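 Single sensillum recordings from antennal basiconic sensilla of D. ezoana. A 500 ms pulse of odorant (10^-4 in mineral oil or DMSO) was delivered; the response is the change in action potential frequency between the 1 s pre- and post-stimulus windows (spikes/s).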

Row | Compound | odor-evoked OSN spike response
1 | COc1cccc(OC)c1O [Phenol, 2,6-dimethoxy- (powder)] | 86.2 ± 29 spikes/s
2 | CC(=O)c1ccccc1 [Acetophenone] | 77.7 ± 24 spikes/s
3 | CC(=O)OC/C=C(\C)CCC=C(C)C [geranyl acetate] | 112 ± 41 spikes/s
